The list is not random: actives were taken first. Their share in the collection is about 14%.
Pf growth 48h – inhibits P. falciparum growth in the first generation, 48 h; AID 504832; P. falciparum luciferase growth in erythrocytes, 48 h; Potency, µM (top dose mostly 28.7 µM), most hits filed as inhibitors; hit rate 5.9% among 310,000
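Luciferase-expressing P. falciparum in infected erythrocytes (2% hematocrit, 0.1% parasitemia final) in RPMI 1640/0.5% Albumax were exposed to compound for 48 hours at 37 C, 5% CO2; growth read as luminescence.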
HCV inh – inhibitors of hepatitis C virus infection | Huh7.5.1 HCVcc-Cre infection, luciferase reporter, 44 h | Potency, µM (highest dose often 41.8 µM), usual class: inhibitors | hit rate 3.4% among 340,000 | AID 651820
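1,000 cells/well; 4 h culture; + compound; + HCVcc-Cre (~0.5 moi); 44 h; luciferase substrate, RT 15 min; read 15 sec.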
Pf growth 96h – P. falciparum growth inhibition at 96 hours | P. falciparum luciferase reporter growth, 96 h | Potency, µM (highest dose often 28.7 µM), most hits filed as inhibitors | hit rate 6.9% among 320,000
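Readout is luminescence from an integrated firefly luciferase in P. falciparum. Red cells, 2% hematocrit and 0.05% parasitemia final, were cultured with compound through two parasite generations (96 hours) at 37 C, 5% CO2.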
Lassa entry inh – Lassa virus entry inhibition; Lassa virus pseudotype entry inhibition, cell reporter; Potency, µM (series often up to 37.9 µM), actives largely listed as inhibitors; hit rate 1.2% among 300,000; calls by dose curve; tested in HEK293 cells; further: nearly all actives have a fitted effect of over 50% in size
Marburg entry inh – Marburg virus entry inhibition | AID 540276 | Potency, µM (series often up to 37.8 µM), actives largely listed as inhibitors | hit rate 1.8% among 300,000 | Marburg virus pseudotyped entry inhibition, cell reporter; calls by dose curve; tested in HEK293 cells
HCMV antiviral – blocks human cytomegalovirus replication. HFF cells, HCMV-luciferase reporter, 72 h; stronger effect = lower value. hit rate 4.5% among 410,000. activity change, negative = inhibition, % at 57.5 µM; in the data active means activity change below about -60%; inconclusive means no clear call, values can overlap the other calls; inactive means above about -39%
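Compounds were evaluated in HFFs infected with an HCMV luciferase reporter virus (MOI 1 PFU/cell). Luciferase in lysates collected 72 h post infection served as the replication measure.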
Large screens that a line does not name were inactive. Unless noted, the call rests on the fitted dose curve; in most records, active means well fitted inhibition curve with a large enough effect; inconclusive means small, poorly fitted or top-dose-only effect, or another doubt; inactive means no such curve, though single readings can be large or run the other way.

O=C(Nc1ccc(C(=O)N2CCCCC2)cc1)c1ccc([N+](=O)[O-])cc1	Pf growth 48h inconclusive, Marburg entry inh inconclusive
CC1CCCCC12NC(=O)N(CC(=O)N1CCN(Cc3ccc(C#N)cc3)CC1)C2=O (stereo not drawn)	HCV inh 10µM (no result: Lassa entry inh, Marburg entry inh)
COc1cccc2c1C(=O)c1c(O)c3c(c(O)c1C2=O)C[C@@](O)(C(=O)CO)C[C@@H]3OC1CC(N)C(O)C(C)O1 (stereo partly drawn)	Pf growth 48h 0.43µM, HCV inh 1µM, Pf growth 96h 0.067µM, Lassa entry inh inconclusive, Marburg entry inh 0.5µM, HCMV antiviral -99
Cc1ccc(S(=O)(=O)N2CCN(C(=O)CCN3C(=O)c4ccccc4C3=O)CC2)cc1C	Pf growth 96h inconclusive, Marburg entry inh inconclusive, HCMV antiviral -62.5
CCOC(=O)CSC1=C(C#N)C(c2ccc(Cl)cc2)CC(=O)N1 (stereo not drawn)	HCV inh inconclusive (no result: Pf growth 48h, Lassa entry inh, Marburg entry inh)
O=C(C1=C[C@H](c2ccccc2)C[C@H](OCCCCO)O1)N1CCN(Cc2ccc3c(c2)OCO3)CC1	Pf growth 48h inconclusive, HCV inh inconclusive, Pf growth 96h inconclusive (no result: Lassa entry inh, Marburg entry inh)
Cc1cc(NC(=O)CSc2nnc(-c3ccc(S(=O)(=O)N4CCCC4)cc3)n2C)no1	Pf growth 48h inconclusive, HCV inh inconclusive, Pf growth 96h 12µM
COc1cc(CN(C)CC2CCCN(CCc3cccc(C(F)(F)F)c3)C2)ccc1O (stereo not drawn)	Pf growth 48h 2.9µM, HCV inh 13µM, Pf growth 96h inconclusive, Lassa entry inh inconclusive, Marburg entry inh inconclusive
CCCCNC(=S)N/N=C/c1cccc(OCC)c1O	Pf growth 48h inconclusive, HCV inh inconclusive, Pf growth 96h 1.47µM
COc1ccccc1/C=C/C(=O)NCCC1=CCCCC1	Pf growth 48h inconclusive, Pf growth 96h inconclusive, Lassa entry inh 7.9µM, Marburg entry inh inconclusive
C=C(C)COc1ccc(-c2ncncc2-c2ccccc2)c(O)c1	Pf growth 48h 9.3µM, Pf growth 96h 13µM
CCOC(=O)c1c(NC(=O)c2ccc(C)cc2)sc2c1CCCCC2	none (no result: Pf growth 48h, HCV inh, Pf growth 96h, Marburg entry inh)
Cc1c(Cl)cccc1NC(=S)NC1CCN(Cc2ccccc2)CC1	Pf growth 48h inconclusive, HCV inh inconclusive, Pf growth 96h inconclusive, Lassa entry inh inconclusive, Marburg entry inh 16µM, HCMV antiviral -91
COc1ccc(S(=O)(=O)Nc2cc3c(cc2NCc2ccccc2)n(C)c(=O)n3C)cc1OC	none (no result: Pf growth 48h, HCV inh, Pf growth 96h)
CC(=O)C1=NN(c2ccccc2)C(c2cccs2)N1c1ccccc1 (stereo not drawn)	Pf growth 96h 4.65µM (no result: Pf growth 48h, HCV inh, Lassa entry inh, HCMV antiviral)
COc1ccc(NC(=O)c2ccco2)cc1NC(=O)COc1ccc(C)cc1C	HCMV antiviral -66.0 (no result: Pf growth 48h, HCV inh, Pf growth 96h)
Cc1ccccc1OCc1nnc(SCC(=O)Nc2ccc3nc(SCC(=O)Nc4ccccc4)sc3c2)n1C	Pf growth 48h 13µM, HCV inh 1.1µM, Pf growth 96h 10µM, Lassa entry inh inconclusive, Marburg entry inh inconclusive
CCC1CCCCN1CCCNC(=O)c1ccc2c(c1)N(Cc1cccc(C)c1)C(=O)c1ccccc1S2(=O)=O (stereo not drawn)	Lassa entry inh inconclusive, Marburg entry inh inconclusive, HCMV antiviral -64 (no result: Pf growth 48h, HCV inh, Pf growth 96h)
COc1ccc(Cl)cc1NC(=O)c1[nH]nc(OC)c1[N+](=O)[O-]	none (no result: Lassa entry inh, Marburg entry inh)
CN(C)CCNC=C(C(=O)Nc1ccc(Cl)cc1Cl)C(=O)Nc1ccc(Cl)cc1Cl	Pf growth 48h 3.3µM, HCV inh inconclusive, Pf growth 96h 1.9µM, Marburg entry inh inconclusive
CCN(CC)C(=O)C1CCCN(C(=O)c2cc(COc3ccc4ncccc4c3)on2)C1 (stereo not drawn)	HCV inh inconclusive, HCMV antiviral inconclusive (no result: Lassa entry inh, Marburg entry inh)
CC(C)c1nc2sc3c(N4CCCCC4)ncnc3c2c2c1CCCC2	none (no result: Pf growth 48h, HCV inh, Pf growth 96h)
O=C(Nc1nc(-c2ccc(F)c(F)c2)cs1)C1=COCCO1	none (no result: Lassa entry inh, Marburg entry inh)
O=C(c1ccc(CS(=O)c2ccccc2Cl)o1)N1CCN(C2CCCCC2)CC1 (stereo not drawn)	HCMV antiviral -101 (no result: Pf growth 48h, HCV inh, Pf growth 96h, Lassa entry inh, Marburg entry inh)
COc1ccc(Oc2coc3cc(OC(=O)c4cccs4)ccc3c2=O)cc1	Pf growth 96h 4.1µM, Marburg entry inh inconclusive
O=C(Nc1ccccc1N1CCOCC1)c1ccc2c(c1)OCO2	none
